Results reported in PubChem BioAssay.

Columns and labels:
[1] = system: Human papillomavirus type 1a protein E7 (residues 44-93); assay: HPV1a E7 fragment binders on microarrays, primary screen, biochemical, small-molecule microarray, residues 44-93, 635 nm fluorescence (AID 1108); conditions: small-molecule microarray binding, fluorescence 635 nm; higher = more signal;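 also: E7 fragment applied at 1 µg/mL in TBST for 1 h at 4 C; score combines spot fluorescence with its signal to noise ratio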
[2] = modulators of HCV replicon luciferase signal, primary screen, HCV replication inhibitor project, Huh7 cells, luciferase reporter (AID 1109); conditions: 48 h, higher = more signal;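 also: huh7 hepatoma cells harbouring a luciferase neomycin HCV replicon reporter; luciferase luminescence as measure of HCV replicon replication; test concentration not given here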
[3] = molecular target: Left-right determination factor 2 (Homo sapiens) (UniProt O00292); assay: LEFTY2 binders on small-molecule microarrays, primary screen, biochemical, small-molecule microarray, 635 nm fluorescence scan (AID 1110); conditions: LEFTY2 binding, higher = more signal
Sequence of Left-right determination factor 2 (Homo sapiens) (O00292 whole entry, looked up): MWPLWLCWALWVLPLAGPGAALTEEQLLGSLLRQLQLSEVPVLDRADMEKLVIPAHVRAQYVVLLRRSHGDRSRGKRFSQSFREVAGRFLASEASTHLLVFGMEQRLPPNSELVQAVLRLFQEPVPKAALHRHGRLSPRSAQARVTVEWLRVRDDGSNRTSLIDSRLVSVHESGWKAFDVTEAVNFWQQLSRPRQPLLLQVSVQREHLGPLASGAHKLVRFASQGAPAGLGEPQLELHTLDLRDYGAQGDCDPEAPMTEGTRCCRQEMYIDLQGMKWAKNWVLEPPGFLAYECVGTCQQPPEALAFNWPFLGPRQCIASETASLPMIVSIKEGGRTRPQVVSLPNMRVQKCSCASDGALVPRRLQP

[4] = molecular target: Calmodulin-1 (Homo sapiens) (UniProt P0DP23); assay: CALM1 binders on microarrays, EGTA buffer, profiling panel, biochemical, small-molecule microarray, Cy5-labelled CALM1 (AID 1111); conditions: Cy5-CALM1 binding fluorescence, higher = more signal;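 also: labelled calmodulin applied in Tris saline Tween buffer holding calcium plus EGTA and DTT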
[5] = molecular target: Calmodulin-1 (Homo sapiens) (UniProt P0DP23); assay: calcium-bound CALM1 binders on microarrays, profiling panel, artefact control for SMM control-protein annotation, biochemical, small-molecule microarray, Cy5-labelled CALM1, plus calcium (AID 1112); conditions: Cy5-CALM1 binding fluorescence, higher = more signal;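 also: score merges spot fluorescence with signal to noise from triplicate slides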
[6] = small-molecule microarray binders of probe aWnt5a, primary screen, biochemical, biotinylated probe, 635/667 nm fluorescence (AID 1113); conditions: higher = more signal;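 also: score merges 667 nm fluorescence intensity with signal-to-noise per printed feature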
[7] = small-molecule microarray binders of probe aShh, primary screen, biochemical, biotinylated probe, 635/667 nm fluorescence (AID 1114); conditions: higher = more signal;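 also: probe is biotin-labelled aShh protein from a stem cell growth factor screen; measures binding of labelled protein to compounds printed on the slide; score merges feature fluorescence at 667 nm with signal-to-noise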
[8] = small-molecule microarray binders of probe aNog, primary screen, biochemical, biotinylated probe, 635/667 nm fluorescence (AID 1115); conditions: higher = more signal;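 also: probe is biotinylated aNog protein used at 0.15 µg/mL for 1 h at 4 C; z-score combines 667 nm fluorescence of each spot with its signal to noise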
[9] = molecular target: Torsin-1A-interacting protein 1 (Homo sapiens) (UniProt Q5JTV8); assay: LAP1 binders from COS7 cell lysate, primary screen, small-molecule microarray, 635/667 nm fluorescence (AID 1116); conditions: COS7-hLAP1 lysate binding, 635 nm fluorescence, higher = more signal
Sequence of Torsin-1A-interacting protein 1 (Homo sapiens) (Q5JTV8 whole entry, looked up): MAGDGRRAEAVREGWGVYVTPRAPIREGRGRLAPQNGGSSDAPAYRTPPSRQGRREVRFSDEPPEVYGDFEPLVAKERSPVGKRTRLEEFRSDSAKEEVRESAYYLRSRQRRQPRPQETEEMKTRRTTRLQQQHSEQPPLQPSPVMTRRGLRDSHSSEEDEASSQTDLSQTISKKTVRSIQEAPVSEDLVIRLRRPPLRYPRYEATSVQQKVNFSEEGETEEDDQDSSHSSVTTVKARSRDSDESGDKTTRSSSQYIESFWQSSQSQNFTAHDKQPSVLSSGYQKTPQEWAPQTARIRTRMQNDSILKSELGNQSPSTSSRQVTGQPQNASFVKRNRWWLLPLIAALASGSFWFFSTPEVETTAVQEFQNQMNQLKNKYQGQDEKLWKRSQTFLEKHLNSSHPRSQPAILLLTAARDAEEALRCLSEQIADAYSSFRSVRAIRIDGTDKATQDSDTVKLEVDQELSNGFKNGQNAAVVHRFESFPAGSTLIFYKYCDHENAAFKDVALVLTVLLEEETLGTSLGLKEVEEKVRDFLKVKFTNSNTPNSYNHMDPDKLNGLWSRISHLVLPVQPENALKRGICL

[10] = molecular target: Alpha-bungarotoxin (Bungarus multicinctus) (UniProt P60615); assay: alpha-bungarotoxin binders on microarray, profiling panel, artefact control for SMM control protein annotation, biochemical, small-molecule microarray, Alexa647 label, 635/667 nm fluorescence (AID 1117); conditions: alpha-BTX-A647 binding fluorescence, higher = more signal
Sequence of Alpha-bungarotoxin (Bungarus multicinctus) (P60615 whole entry, looked up): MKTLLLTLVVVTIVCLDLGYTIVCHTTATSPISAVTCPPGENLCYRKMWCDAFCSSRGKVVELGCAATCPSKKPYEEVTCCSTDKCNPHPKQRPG

Row | SMILES | composite z-score [1] | z-score [2] | composite z-score [3] | composite z-score [4] | composite z-score [5] | composite z-score [6] | composite z-score [7] | composite z-score [8] | composite z-score [9] | composite z-score [10]
1 | CCCNC(=O)[C@@H]1c2ccccc2C(=O)N(Cc2ccccc2Cl)[C@H]1c1ccc(CO)cc1 | 1.22 | -0.656 | 0.531 | 0.936 | 0.375 | -0.0203 | -0.0769 | 0.546 | 0.598 | 0.726
2 | C[C@@H]1CCC2C(=O)N(Cc3ccccc3)C[C@@H](O)CN2[C@H]1c1ccc(Br)cc1 (stereo not given in full) | 0.671 | 0.344 | 0.149 | 0.102 | -0.28 | -0.169 | -0.138 | -0.0675 | 0.199 | 0.0711
3 | O=C1C2=CC[C@H]3C(=O)N(Cc4ccc5c(c4)OCO5)C(=O)[C@H]3[C@H]2[C@H](O)[C@@H]2O[C@H]12 | 0.631 | -0.43 | 0.341 | -0.306 | -0.502 | -0.0495 | -0.346 | -0.0381 | 0.442 | 0.251
4 | COc1cccc([C@H]2Oc3ccc(OC)cc3C(=NO[C@H](C)c3cn([C@@H]4COC[C@H]4O)nn3)[C@@H]2O)c1 | -0.632 | -0.0869 | -0.647 | 0.0409 | -0.421 | -0.184 | -0.147 | -0.36 | -0.1 | 1.7
5 | O=C1[C@H]2[C@H]3[C@H](O)[C@H](O)CC(=NO[C@@H]4O[C@H](CO)[C@@H](O)[C@H](O)[C@H]4O)[C@@H]3CC[C@H]2C(=O)N1Cc1ccc2c(c1)OCO2 | 1.13 | 0.363 | 0.387 | 0.0102 | -0.566 | -0.0519 | -0.403 | -0.244 | 0.715 | 0.378
6 | CCN1C(=O)[C@H]2[C@H]3[C@H](O)[C@H](O)CC(=NOCC=C(C)CCC=C(C)C)[C@H]3CC[C@H]2C1=O | 0.614 | -0.504 | 1.01 | -1.01 | -2.13 | -0.0704 | -0.0626 | 0.161 | 0.507 | -0.476
7 | COCC1=C2[C@@H](CCc3ccccc3)OB(O)C[C@@H]2n2c(=O)n(-c3ccccc3)c(=O)n2C1 | -0.289 | 0.332 | 0.26 | -0.455 | -0.438 | -0.158 | -0.304 | -0.213 | 0.152 | -0.148
8 | CN1C(=O)[C@@]2(CCC(=O)OC(C)(C)C)N=C(c3ccc(OCCCO)cc3)O[C@H]2c2ccccc21 | 1.29 | -2.9 | -0.057 | 0.878 | -0.304 | -0.096 | 0.137 | -0.539 | 0.558 | 0.721
9 | C#CCCCON=C1C[C@@H](O)[C@@H](O)[C@@H]2[C@@H]3C(=O)N([C@@H](C)c4ccccc4)C(=O)[C@@H]3CC[C@H]12 | 0.207 | -0.638 | 0.45 | 0.0505 | -0.602 | 0.0354 | 0.0796 | -0.285 | 0.418 | 0.375
10 | CC(C)CON=C1C[C@@H](O)[C@@H](O)[C@@H]2[C@@H]3C(=O)N(Cc4ccccc4)C(=O)[C@@H]3CC[C@@H]12 | 0.673 | -0.19 | 0.409 | -0.312 | -0.475 | -0.0792 | -0.365 | -0.321 | 0.0394 | -0.102
11 | COCCCNC(=O)[C@]1(Cc2ccccc2)N=C(c2ccc(OCCCO)cc2)O[C@@H]1c1ccccc1 | 1.09 | -1.05 | -0.248 | 1.81 | 0.213 | 0.201 | 0.299 | 1.89 | 1.84 | 1.32
12 | Cc1cc2c(nc1C)CCCN2CC(O)CN1CCN(C)CC1 (stereo not given) | 0.329 | -0.162 | 0.625 | -0.441 | -0.482 | 0.212 | 0.116 | -0.23 | 0.395 | 0.908
13 | CCCC[C@@H]1C[C@H]1[C@@H](NS(=O)(=O)c1cccc2cccnc12)c1ccc(-c2ccccc2)cc1 | 0.97 | -0.122 | -0.732 | 0.691 | 1.23 | 0.138 | -0.01 | 1.31 | 0.0258 | 0.231
14 | [N-]=[N+]=Nc1ccccc1C[C@@]1(C(N)=O)N=C(c2ccc(OCCCO)cc2)O[C@@H]1c1ccccc1 | 0.692 | -2.38 | -1.09 | 1.7 | 0.824 | -0.0445 | 0.456 | 0.662 | 1.26 | 0.546
15 | O=C1[C@H]2[C@H]3[C@H](O)[C@H](O)CC(=NO[C@@H]4O[C@H](CO)[C@@H](O)[C@H](O)[C@H]4O)[C@H]3CC[C@H]2C(=O)N1C1CCCCC1 | 1.3 | 0.524 | 0.271 | -0.0656 | -0.0964 | -0.0721 | 0.0062 | 0.604 | 0.129 | 0.0855
16 | O=C1[C@H]2[C@H]3[C@H](O)[C@H](O)CC(=NO[C@@H]4O[C@H](CO)[C@@H](O)[C@H](O)[C@H]4O)[C@@H]3CC[C@H]2C(=O)N1c1ccc(F)cc1F | 0.343 | 0.434 | 0.428 | -0.364 | -0.561 | -0.12 | 0.284 | -0.349 | 0.467 | 0.161
17 | CCN1C(=O)[C@H]2[C@H]3[C@H](O)[C@H](O)CC(=NOCc4ccccc4)[C@@H]3CC[C@H]2C1=O | 0.515 | -0.0462 | 0.609 | 0.36 | -0.467 | -0.0819 | -0.349 | -0.551 | 0.138 | 0.29
18 | C=CC[C@@H]1C=C[C@H](ON=C[C@@H](OC)[C@H](C)C=CCC(=O)OC)[C@@H](CO)O1 | 0.241 | -0.581 | 0.283 | -0.67 | -1.65 | -0.0222 | -0.0035 | -0.526 | 0.848 | -0.741
